Screening data (PubChem)
Sampled rows, rich in hits. Any-hit rate of the full collection: about 4%.
Mtb betalactam = beta-lactam sensitization of Mtb H37Rv, H37Rv | M. tuberculosis H37Rv growth with meropenem, percent inhibition | inhibition, % at 25 µM | 330,000 tested, 0.27% active | AID 434955, 2010; call rule not given here;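 further: growth measured after seven days incubation then overnight dye step; 0% = bacteria only wells and 100% = bacteria with antibiotic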
CCHF vOTU inh = CCHFV vOTU protease inhibitors, primary screen, biochemical, Pep-AMC substrate, fluorescence; Crimean-Congo hemorrhagic fever virus L polyprotein viral ovarian tumor (vOTU) protease …; inhibition, % at 11.5 µM; 370,000 tested, 0.55% active; AID 651958, 2012; in the data active means inhibition above about 30%; further: 0% = vehicle wells with enzyme and 100% = no enzyme wells
FBA Mtb inh = Mtb FBA enzyme inhibitors, primary screen, biochemical, fluorescence, strain H37Rv. purified M. tuberculosis FBA, fluorescence read-out. 360,000 tested, 2.3% active. inhibition, % at 1 µM. AID 588726, 2011;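 further: 0% = vehicle and 100% = reference inhibitor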
Target sequence (P9WQA3 whole entry, looked up): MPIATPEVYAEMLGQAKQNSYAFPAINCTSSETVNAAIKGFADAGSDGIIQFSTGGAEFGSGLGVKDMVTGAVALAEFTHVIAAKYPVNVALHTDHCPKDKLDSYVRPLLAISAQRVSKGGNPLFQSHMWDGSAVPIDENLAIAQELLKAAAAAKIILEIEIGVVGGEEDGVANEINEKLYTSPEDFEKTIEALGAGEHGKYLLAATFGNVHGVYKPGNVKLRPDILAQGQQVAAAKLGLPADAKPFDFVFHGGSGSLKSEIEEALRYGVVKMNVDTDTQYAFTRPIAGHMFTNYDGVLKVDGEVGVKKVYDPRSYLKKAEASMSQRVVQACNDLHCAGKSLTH
MazEF act = activators of E. coli MazEF toxin-antitoxin RNase, primary screen, biochemical, fluorescence, uHTS. Endoribonuclease toxin MazF (Escherichia coli (strain K12)), P0AE70. FAM/BHQ RNA-DNA oligo cleavage fluorescence, 5 h. activation, % at 20 µM. 350,000 tested, 0.32% active. AID 504720, 2011; in the data active means activation above about 50%
Target sequence (P0AE70 whole entry, looked up): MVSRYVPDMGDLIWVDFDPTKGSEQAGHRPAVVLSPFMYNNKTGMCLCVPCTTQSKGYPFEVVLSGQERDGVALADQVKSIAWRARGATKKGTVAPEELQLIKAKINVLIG
GDH-TPI counter-1 = GDH-TPI coupling enzyme inhibitors, primary screen, artefact control for M. tuberculosis FBA inhibitor project, biochemical, absorbance, full deck; inhibition, % at 4.8 µM; GDH-TPI coupled enzyme counterscreen, NADH absorbance; 360,000 tested, 1.2% active; AID 588335, 2011; in the data active means inhibition above about 30%;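 further: 0% = DMSO wells and 100% = wells lacking the enzyme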
Mtb FBA inh conf = M. tuberculosis aldolase blockers, biochemical, fluorescence, strain H37Rv, confirmation; shares compounds with FBA Mtb inh; purified M. tuberculosis FBA, fluorescence read-out; inhibition, % at 1 µM; 5,600 tested, 78% active;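 further: 0% = vehicle wells and 100% = reference inhibitor wells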
GDH-TPI counter-2 = GDH-TPI coupling enzyme inhibitors, artefact control for M. tuberculosis FBA inhibitor project, biochemical, fluorescence, high throughput; shares compounds with FBA Mtb inh; GDH-TPI coupled enzyme counterscreen; inhibition, % at 1 µM; 5,600 tested, 81% active; AID 652141, 2013; in the data active means inhibition above about 10%
GDH-TPI DR = GDH-TPI coupling enzyme inhibitors, dose response, artefact control for M. tuberculosis FBA inhibitor project, biochemical, fluorescence, IC50 | shares compounds with FBA Mtb inh | GDH-TPI coupled enzyme assay, artifact counterscreen | IC50, µM | 170 tested, 79% active; call rule not given here
An asterisk follows results filed as active; ? = inconclusive; nt = no result shown; + = active, no number. Unless noted, no stated cut-off is given here; in the data, active means inhibition above about 27%; inactive means the rest.

SMILES	Mtb betalactam	CCHF vOTU inh	FBA Mtb inh	MazEF act	GDH-TPI counter-1	Mtb FBA inh conf	GDH-TPI counter-2	others
COc1ccc(S[C@]2(C(=O)N(C)C)CC(=O)N(c3ccc(C#N)cc3)[C@@H]2c2ccc(OC)cc2)cc1	nt	-0.2	nt	nt	nt	nt	nt
COc1cccc(C2Nc3ccc4ccccc4c3C3=C2C(=O)CC(C)(C)C3)c1OCC(=O)O (stereo not given)	-21.1	-232.4	64.7*	1.5	9.4	132.1*	113.5*
COc1ccc(-c2nc3n(c2C)CCC3)cc1	1.8	-2.0	-2.0	12.9	3.4	nt	nt
O=c1[nH]c2cc3c(cc2cc1CN(Cc1ccccc1)Cc1nnnn1Cc1ccco1)OCCO3	nt	-2.8	19.6	48.6	17.1	nt	nt
CN(C)c1ccc(P(=O)(OC2CCCCC2)C(O)c2cccnc2)cc1 (stereo not given)	9.9	-1.5	0.3	3.9	-3.6	nt	nt
CCCc1c(C(=O)N/N=C/c2ccco2)nnn1-c1nonc1N	2.6	-6.4	-2.1	-2.5	21.6	nt	nt
CC(C)C[C@H]1COc2cccc(N3CCCC3)c2S(=O)(=O)N1C	nt	4.5	nt	nt	nt	nt	nt
O=C(c1cccs1)N1CCc2c([nH]c3ccccc23)C1c1ccccn1 (stereo not given)	2.9	-2.7	33.8*	2.9	6.5	0.8	-4.6
COc1ccc(/C=N\NC(=O)CCc2c(C)n[nH]c2C)c(OC)c1OC	-7.3	-1.0	-0.1	-2.8	5.5	nt	nt
CCCCN(CC)CCCNC(=O)c1cc2c(=O)n(CC)c3ccccc3c2s1	3.0	-68.7	79.2*	22.6	14.0	6.3	-2.0
NC(=O)c1ccccc1NS(=O)(=O)Cc1ccccc1	4.9	-21.6	61.6*	0.1	4.3	83.9*	66.3*
CC(C)N1CCCCC(NC(=O)c2ccccc2)C1=O (stereo not given)	nt	5.8	nt	nt	nt	nt	nt
Cc1cc(C)nc(NC(=O)Cc2cccs2)n1	-6.6	5.0	31.6*	-2.0	14.9	112.8*	86.9*
O=C(CSc1nnc(-c2cccnc2)n1-c1ccc(Cl)cc1)Nc1ccccc1-c1ccccc1	nt	1.8	nt	nt	nt	nt	nt
Cc1c2c(nc3c(C(=O)NC4CC4)cnn13)CCCC2	4.1	-0.2	0.9	-4.3	0.6	nt	nt
COc1ccc(OC)c(-c2nc(C(N)=O)c3[nH]c(=O)n(-c4ccc(F)cc4)c3n2)c1	3.7	-0.6	1.3	-10.0	22.6	nt	nt
Cc1nc2ccc(-c3nc4ccccc4o3)cc2[nH]1	6.0	-7.1	49.9*	2.6	12.8	63.4*	56.0*
COC(=O)C1=CN(CC2CCCO2)C=C(C(=O)OC)C1c1ccsc1 (stereo not given)	6.6	-222.4	82.7*	4.2	0.0	4.0	-7.7
Oc1ccccc1-c1nnc2n1CCCCC2	-5.1	-15.1	5.5	6.4	0.0	nt	nt
Cc1ccccc1C(=O)N/N=C/c1ccc([N+](=O)[O-])s1	99.6	15.9	-3.6	-7.1	28.3	nt	nt
CC(=O)COc1ccc2c(-c3cccc([N+](=O)[O-])c3)cc(=O)oc2c1	-8.5	1.0	36.0*	-5.7	4.8	107.7*	73.6*
Cc1ccc(C(=O)NCCc2cccs2)cc1	4.0	-16.9	1.4	-3.2	13.2	nt	nt
C=CC[C@]12C[C@@]3(O[C@H](c4ccc(C(F)(F)F)cc4)N=C3C[C@H](c3ccc(OC)cc3)[C@H]1C)N(Cc1ccncc1)C2=O	nt	20.2	nt	nt	nt	nt	nt
CCOc1ccc(/C=N/NC(=S)NC2CC3CCC2C3)cc1 (stereo not given)	4.4	4.5	30.6*	-7.2	0.8	-2.9	-3.7
CN1c2ccccc2C(=O)NC1c1ccc(Cl)cc1 (stereo not given)	-0.1	-45.8	15.3	4.4	-1.5	nt	nt
SMILES	Mtb betalactam	CCHF vOTU inh	FBA Mtb inh	MazEF act	GDH-TPI counter-1	Mtb FBA inh conf	GDH-TPI counter-2	others
O=C(Nc1ccccc1)N1CC=C(c2ccccc2)CC1	19.7	nt	nt	nt	nt	nt	nt
Cc1nc2scc(C)n2c(=O)c1S(=O)(=O)NC(C)c1ccccc1 (stereo not given)	2.4	-3.3	37.4*	4.6	26.9	40.2*	36.7*
CCOC(=O)C(=O)C1=C(N2CCOCC2)/C(=C\c2ccc(F)cc2)CC1	31.2	2.8	-7.9	-2.2	20.8	nt	nt
CCc1c(C)nc2c(-c3ccccc3)c[nH]n2c1=O	88.7	-2.9	32.6*	11.3	5.7	14.7	8.7	GDH-TPI DR=8.1*
COc1cc(OC)cc(-c2oc3cccnc3c2C#CCCO)c1	10.3	-1.6	41.9*	8.3	10.8	-4.9	-5.0
O=c1oc2ccccc2cc1-c1ccccc1	5.4	-10.1	31.5*	3.6	17.1	11.4	2.0	GDH-TPI DR=5.2*
COc1ccc2cc(OC)c(C(=O)N3CCOCC3)cc2c1	0.2	-28.1	35.7*	-1.0	-7.5	-2.1	-4.5
COc1ccc(C(=O)/C=C/Nc2ccc([N+](=O)[O-])cc2C)cc1OC	3.1	-9.1	87.8*	-12.0	12.7	83.2*	74.8*
Cn1c2ccccc2c2c(C(=O)NCCCN3CCCC3=O)cn(C3CCCCC3)c(=O)c21	3.5	-17.4	35.5*	-5.0	12.0	98.0*	85.0*
CCOc1cc(C2C3=C(CCCC3=O)N(CCC(=O)O)C3=C2C(=O)CCC3)ccc1OS(=O)(=O)c1ccc(C)cc1	4.4	-111.0	79.0*	2.5	8.6	82.9*	72.0*
CN1CCN(C(=O)c2ccc3nc(-c4ccccc4)c(-c4ccccc4)nc3c2)CC1	2.6	-50.0	30.2*	4.8	10.4	168.1*	135.2*
CC(C)NC(=O)N[C@@H]1C[C@@H]2O[C@@H](CO)CC[C@@H]2O[C@@H]1CCc1ccc(-c2ccc(F)cc2)cc1	nt	-0.8	nt	nt	nt	nt	nt
CC(C)(CO)NS(=O)(=O)c1ccc2c(c1)oc(=O)c1cc(S(=O)(=O)NC(C)(C)CO)ccc12	-4.5	7.0	81.0*	0.3	9.1	4.6	-10.0
CC12CCC(C(=O)N(NC(=O)c3cc(Cl)ccc3O)C1=O)C2(C)C (stereo not given)	-12.7	-31.7	44.2*	-3.7	5.7	-0.1	-7.3
COc1cc2c(cc1NC(=S)Nc1ccccc1C)oc1ccccc12	81.8	-16.9	110.7*	1.7	36.2*	55.6*	42.6*
Cc1c(OCC(=O)NCCCN2CCCC2=O)ccc2c3c(c(=O)oc12)CCCC3	-3.9	-1.5	29.1*	-3.0	20.7	+	+
Cc1ccc(C=Nc2ccccc2C(N)=O)cc1	-3.2	-87.1	65.0*	-3.8	0.7	83.0*	74.3*
CN(C)c1oc(-c2ccc(OCc3ccccc3)cc2)nc1C#N	98.6	-14.0	109.5*	-5.4	25.6	-5.7	-5.2
CCOC(=O)Cc1c(C)nc2c(-c3ccccc3)c(-c3ccccc3)[nH]n2c1=O	52.8	nt	71.5*	0.2	15.7	57.8*	41.0*
NNC(=O)c1ccc(NS(=O)(=O)c2ccc(Br)cc2)cc1	0.6	-9.6	nt	nt	nt	nt	nt
